# Rows were chosen to be rich in hits. Some 12% of all compounds tested hit in one or more screens of this group.
# BAZ2B inh: inhibitors of human BAZ2B bromodomain. Q9UIF8. AlphaScreen BAZ2B-H3K14Ac peptide displacement. Potency, µM (top dose mostly 114 µM), without a hit: at the highest dose activity change, negative = inhibition, usual class: inhibitors. actives 4.4% (n = 360,000). AID 504333; also: % is scaled to controls: 0 for no effect and ±100 for the full control effect; nearly all actives have a fitted effect of over 60% in size
#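 BAZ2B 50 nM plus b-H3(5-23)K14Ac 50 nM, PBS pH 7.4/0.01% Tween-20, 30 min RT; compound added (max 110 uM), 30 min RT; streptavidin donor/Ni-chelate acceptor beads 10 ug/mL final, 20 min dark; AlphaScreen read.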
# Sfp inh: Sfp phosphopantetheinyl transferase inhibition | Q9F4F7 | Biochemical Sfp PPTase activity, qHTS | Potency, µM, for inactives: largest response in the series, negative = inhibition, usual class: inhibitors | actives 3.5% (n = 310,000) | AID 1490;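 also: the enzyme is Sfp with the accession as filed and its product quenches rhodamine fluorescence; 0% = enzyme reaction without inhibitor and -100% = no enzyme wells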
#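 Fluorescence-quenching assay: 15 nM Sfp-PPTase preincubated 15 min at room temperature with compound, then 5 uM rhodamine-CoA and 12.5 uM BHQ-2-labelled YbbR peptide added. Fluorescence (ex 525/em 598 nm) read at start and after 30 min; difference gives rate.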
# JMJD2A Tudor: inhibitors of human JMJD2A Tudor domain. O75164. actives 4.4% (n = 390,000). AlphaScreen JMJD2A-Tudor / H3K4me3 peptide binding. Potency, µM (doses to about 114 µM), for the others: top-dose activity change, negative = inhibition, hits mostly inhibitors; also: % is scaled to controls: 0 for no effect and ±100 for the full control effect; nearly all actives have a fitted effect of over 50% in size
# G9a block: inhibitors of human histone lysine methyltransferase G9a | G9a H3K9 monomethylation, AlphaScreen, 2 h | Potency, µM (highest dose often 102 µM), inactives show at the highest dose activity, negative = inhibition, actives largely listed as inhibitors | actives 8.8% (n = 350,000) | AID 504332; also: % is scaled to controls: 0 for no effect and ±100 for the full control effect; nearly all actives have a fitted effect of over 75% in size
#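 Step 1: enzyme (final 20 nM) with compound, 15 min RT. Step 2: substrate peptide 500 nM and SAM 20 uM, 2 h RT. Step 3: anti-H3K9me1 antibody and AlphaScreen beads, 10 min, then plate read.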
# HP1b chromo inh: blocks HP1-beta chromodomain binding to methylated histone tails; P83916; AlphaScreen HP1-beta / biotin-H3K9me3 peptide binding; Potency, µM (titrated, usually from 114 µM), for inactives: at the top dose activity change, negative = inhibition, usual class: inhibitors; actives 0.56% (n = 390,000); also: nearly all actives have a fitted effect of over 70% in size
#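 AlphaScreen: HP1-beta (50 nM) preformed 30 min with biotin-H3(1-18)K9me3 peptide (50 nM) in PBS pH 7.4, 0.01% Tween-20. Compound added for 30 min at RT, then streptavidin donor/nickel chelate acceptor beads (10 ug/mL) for 30 min.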
# Active calls of the source: *; ? = inconclusive; . = not tested or not shown; [ ] = remark or other dose. Calls follow the shape of the dose curve; as a rule, active = well fitted curve in the direction sought with a large enough effect; inconclusive = small, poorly fitted or top-dose-only effect, or another doubt; inactive = no such curve, though single readings can be large; an effect the other way counts as inactive or inconclusive. Potency is read from the fitted curve at half-maximal effect.
SMILES,BAZ2B inh,Sfp inh,JMJD2A Tudor,G9a block,HP1b chromo inh
O=C(COC(=O)c1ccco1)NCCc1ccc(Cl)cc1,-2.4%,.,8.1%,-4.7%[12.7 µM],38.2%
Cc1ccc(C(=O)N(Cc2ccco2)Cc2ccco2)cc1,?,.,-29.2%,?,12.5%
CCn1c(C)c(C)c2cc(C(=O)NCCCN3CCN(C)CC3)ccc21,?,4.0%,-27.8%,?,-6.1%
COc1ccccc1-n1c(-c2cn(C)nc2C)n[nH]c1=S,-0.6%,56.2µM*,22.4µM*,7.08µM*,15.2%
COc1ccc(F)cc1S(=O)(=O)n1cc(C)nc1-c1ccccc1,-7.5%,7.3%,22.4µM*,9.4%[59 µM],1.0%
CCN(CC)S(=O)(=O)c1cc(OC)ccc1N=Nc1ccc(O)c2ncccc12,20µM*,2.1%,12.6µM*,8.91µM*,?
CCCn1c(=O)c2ccccc2n2c(SCC(=O)c3ccccc3)nnc12,-27.7%,1.7%,25.1µM*,?,11.1%
COc1ccc2nc(N(CCN(C)C)C(=O)/C=C/c3cccs3)sc2c1,.,-2.8%,-27.4%,14.1µM*,28.5%
O=C(N/N=C\c1cccs1)c1sccc1-n1cccc1,?,11.4%,-31.2%,-24.4%,7.9%
CCc1nnc(NC(=O)c2ccc3ccccc3n2)s1,1.7%,?,-8.2%,50.1µM*,-10.7%
Nc1c2c(nc3ccccc13)N(c1ccccc1)CC2,0.0%,-101.2%,35.5µM*,?,?
O=C1c2cccc3c([N+](=O)[O-])ccc(c23)C(=O)N1c1ccc(Cl)cn1,44.7µM*,-12.5%,?,?,?
CCOC(=O)C1CCCN(C(=O)COC(=O)C2=COCCO2)C1 (centres undefined),?,-2.8%,50.1µM*,50.1µM*,-3.3%
O=C1c2ccccc2C(=O)N1CC#CCN1CCN(C2CCCCC2)CC1,?,5.0%,?,20µM*,14.5%
O=C(C1CCN(Cc2ccc(F)cc2)CC1)N(CCc1ccccc1)Cc1ccccc1,?,-20.6%,6.31µM*,12.6µM*,?
CSc1nc(NCCOCCO)c2sc3nc(-c4ccco4)c4c(c3c2n1)CCC4,44.7µM*,35.5µM*,-21.9%,15.8µM*,14.5%
COC(=O)c1cc(O)cc(OC)c1C(=O)c1c(O)cc(C)cc1O,-28.0%,17.2%,?,21.5%[12.7 µM],-11.0%
CCN=C1S/C(=C\c2cn(C(C)=O)nc2-c2ccccc2)C(=O)N1CC,8.9%,-2.9%,0.7%,16.5%[59 µM],28.2%
CCN(CC)C(=O)CC(c1ccc(N(C)C)cc1)c1c(O)cc(OC)cc1OC (centres undefined),?,-8.1%,50.1µM*,?,-15.8%
Cc1ccc(-n2ncc(C(=O)NCc3ccco3)c2C2CCN(C(=O)OC(C)(C)C)CC2)cc1,1.1%[57.1 µM],.,-30.1%,?,11.0%
O=C(NCc1n[nH]c(=S)n1-c1ccc(F)cc1)c1ccc(S(=O)(=O)N2CCCCC2)cc1,-0.3%,2.2%,?,2.51µM*,18.3%
CCCOc1ccc(CNC(=S)N/N=C/c2ccc([N+](=O)[O-])cc2)cc1,-0.8%,-3.8%,-16.2%,10.9%[59 µM],13.7%
c1coc(-c2ccnc(-n3cccc3)n2)c1,-2.3%,13.6%,-4.1%,?,22.3%
COc1ccccc1N1CCN(C(=O)COc2ccccc2C#N)CC1,-3.2%,.,-5.1%,-30.0%[59 µM],24.5%
CCc1c(C)nc2cc(-c3ccc(OC)c(OC)c3)nn2c1NCC1CC1,-36.9%,22.4µM*,?,56.2µM*,-8.6%
SMILES,BAZ2B inh,Sfp inh,JMJD2A Tudor,G9a block,HP1b chromo inh
Cc1ccc(C2(C)NC(=O)N(CC(=O)Nc3ccccc3N3CCCC3)C2=O)cc1 (centres undefined),50.1µM*,.,?,39.8µM*,-21.3%
COC(=O)c1ccc(COC(=O)C2CC(O)CN2S(=O)(=O)c2ccc([N+](=O)[O-])cc2)cc1 (centres undefined),-5.5%,.,-19.8%,?,20.0%
COc1ccc(-c2c([C@H]3[C@H]4C=CC[C@@H](C)[C@@H]4C(=O)N3Cc3ccccc3)ccc3ccccc23)cc1OC,-29.8%,-2.9%,-31.9%,1.1%[59 µM],17.1%
CS(=O)(=O)N1CCCC(C(=O)NCCCN2CCc3ccccc3C2)C1 (centres undefined),29.9%,-19.8%,79.4µM*,11.2µM*,13.7%
COc1ccc(C(C(=O)NC2CCCC2)N(CCO)C(=O)Cn2nnc(-c3ccc(C)o3)n2)cc1OC (centres undefined),-2.5%,-1.3%,-17.2%,28.2µM*,2.8%
CC(=O)C1=C(C)Nc2ncnn2C1c1cccc(OCc2ccccc2)c1 (centres undefined),8.7%,0.9%,-6.4%,?,26.6%
CCc1oc2ccccc2c1C(=O)c1cc(I)c(O)c(I)c1,.,39.8µM*,.,-39.6%[59 µM],.
C[C@@](Cc1ccccc1)(NC(=O)CN)c1ccccc1,.,-3.9%,.,-4.2%[12.7 µM],.
Cn1c(=O)c2cc(C(=O)NCCCN3CCN(c4cccc(Cl)c4)CC3)sc2c2ccccc21,.,.,-14.7%,6.9%[59 µM],24.8%
COC(=O)c1nc2ccc(N3CCOCC3)cc2c(C)c1C(=O)OC,-20.2%,0.8%,10.3%,?,42.6%
COC(=O)c1ccc(NC(=O)CSC2=Nc3ccccc3C3CC=NN23)cc1 (centres undefined),-12.0%,-26.5%,-9.7%,8.4%,20.9%
Cc1ccccc1NCC(=O)c1ccc(Br)cc1,?,44.7µM*,-21.6%,?,2.5%
CC(C)C[C@H]1COCCS(=O)(=O)N1Cc1cccc(Cl)c1,.,.,-2.9%,.,38.3%
S=c1[nH]ccn1-c1cccc(Cl)c1,-1.1%,-2.1%,7.94µM*,?,-20.2%
Cc1ccc(C)c(CSc2nnc(-c3ccccn3)n2N)c1,.,11.6%,39.8µM*,-24.0%[59 µM],25.6%
Cc1cc(CN(C)C(=O)CC2C(=O)NCCN2Cc2ccc(-c3ccccc3)cc2)on1 (centres undefined),?,-1.1%,-31.9%,39.8µM*,15.8%
O=C(NCCc1ccncc1)C(F)(F)F,-4.4%,2.8%,-10.0%,-6.1%[12.7 µM],24.9%
CC(C(=O)N1CCCC1)N(c1ccccc1)S(C)(=O)=O (centres undefined),?,10.6%,.,-10.9%,.
CC1CN(C(=S)c2cccc([N+](=O)[O-])c2)CC(C)O1 (centres undefined),-19.3%,50.1µM*,?,6.31µM*,?
CCc1cc2c(N3CCCCC3)ncnc2s1,-0.5%,-24.7%,-8.3%,50.1µM*,63.0%
COc1ccccc1C(=O)COC(=O)c1nc2nc(C)cc(C)n2n1,23.5%,.,-12.4%,-38.4%,13.8%
OC1(c2cccc(C(F)(F)F)c2)CCN(Cc2nnnn2CCc2ccccc2)CC1,1.4%,9.1%,-9.0%,-13.3%[59 µM],29.4%
O=C1CCCc2cc(S(=O)(=O)NCC3CCC(C(=O)NCc4ccc(F)cc4)CC3)ccc2N1 (centres undefined),-8.0%,.,-17.2%,-7.2%[59 µM],21.5%

# Source: PubChem
